19 compounds from PMC4552634, “A New Set of Chemical Starting Points with Plasmodium falciparum Transmission-Blocking Potential for Antimalarial Drug Discovery” (PLoS ONE, 2015) can be followed below.

In general, % Inhibition refers to the change of the read-out against control, counted positive when it falls.

Out of some 13,000 compounds screened, about 3,200 (25%) showed an effect of 50% or more. Some of the results follow.

This test deals with P. falciparum stage V gametocytes. Set-up: BacTiter-Glo ATP luminescence viability of purified stage V gametocytes in 384-well plates, per cent inhibition versus DMSO. The note with it: 48 h, 5 µM; inhibitor.
`COc1ccc(NC(=O)Nc2cccc(-c3ccncc3)c2)cc1N1CCN(C)CC1` [TCMDC-139111]: the “% Inhibition” value is 12.5%.
On to `NC(N)=NN=Cc1ccc2ccc3ccccc3c2c1` [TCMDC-137902], for which the “% Inhibition” value is on record as 101.6%.
For the compound `CCCCOc1ccc(-n2c(Nc3ccccc3)nc3cc(S(N)(=O)=O)ccc32)cc1` [TCMDC-135489], the “% Inhibition” value is -3.968%.
The same measure for `O=C(NC1CCN(Cc2ccccc2)CC1)c1ccc(-c2nc3cc(Cl)c(Cl)cc3[nH]2)s1` [TCMDC-140086]: -3.887%; for `Cc1ccc(NC(=O)NC2CCN(CCC(NC(=O)Cc3ccccc3)c3ccc(Cl)c(Cl)c3)CC2)cc1` (stereo not shown) [TCMDC-141708]: -50.52%; for `O=C(CN1CCN(C(C(=O)Nc2cc(C(F)(F)F)ccc2Cl)c2ccccc2)CC1)NC1CC1` (stereo not drawn) [TCMDC-125267]: 8.518%.
`CC(C)(C)c1ccc(CN2CCC(NC(=O)c3ccc(-c4ccccc4Cl)s3)CC2)cc1` [TCMDC-134351]: the “% Inhibition” value is given as 7.857%.
As to `CC(=O)Nc1ccc(CN2CCC(NC(=O)c3ccc(-c4cccc(Cl)c4)s3)CC2)cc1` [TCMDC-134334], the “% Inhibition” value is on record as 14.56%.
In the case of `COc1ccccc1C1CCN(CCN2CCC(NC(=O)c3ccc(-c4ccc(C#N)cc4)cc3)CC2)CC1` [TCMDC-138880], the “% Inhibition” value worked out at -25.62%.
On to `O=C(/C=C/c1ccc(Cl)c(Cl)c1)NCCCCCN1CCC(c2c[nH]c3c(-c4ccccc4)cccc23)CC1` [TCMDC-139399], for which the “% Inhibition” value was found to be 108%.
For the compound `CNC(=O)NC1=NC(C)(C)N(OCc2ccc(Cl)c(Cl)c2)C(NC(=O)NC)=N1` [TCMDC-131694], the “% Inhibition” value was 10.36%.
In the case of `CCn1c(=O)c(C(=O)Nc2cc(Cl)c(OC)cc2OC)nc2ccccc21` [TCMDC-125064], the “% Inhibition” value is given as -72.41%.
The same measure for `CCN(CC)CCn1c2ccccc2c2ccc(C(=O)Nc3ccc4sc(C)nc4c3)cc21` [TCMDC-135280]: -1.763%.
Next, `Cc1ccc(N(CCC(=N)N)Cc2ccccc2)cc1` [TCMDC-132096]: 26.05%; `O=S(=O)(NCCN1CCCC1)c1cccc(-c2cccc(CNCc3ccsc3)c2)c1` [TCMDC-132277]: 89.41%; `CCCCCCCCCCN1C(=O)C2C(CCCCNC(C)=O)NC3(C(=O)N(Cc4ccc(C(C)(C)C)cc4)c4ccccc43)C2C1=O` (stereo not shown) [TCMDC-139772]: 47.42%.
Next, `CN(C)CCN(C)Cc1ccc(-c2cccc(-c3nc4ccccc4[nH]3)c2)cc1` [TCMDC-132567]: 5.675%; `Cc1ccccc1CNc1ccc2nc(N)nc(N)c2c1` [TCMDC-135439]: 74.86%.
With `CCOc1ccccc1CNc1nccc(NCCc2cn(C)c3ccccc23)n1` [TCMDC-135123], the “% Inhibition” value is given as 47.81%.
